Source: PubChem BioAssay (National Center for Advancing Translational Sciences (NCATS))
Rows were chosen to be rich in hits. Some 7.4% of all compounds tested hit in one or more screens of this group.
NPC1 prom act: activates the NPC1 promoter | Huh7 NPC1 promoter luciferase reporter, 24 h | Potency, µM (doses to about 9.22 µM), actives largely listed as activators | 320,000 compounds, 2.4% hits | AID 485313; note: nearly all actives have a fitted effect of over 60% in size
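Luciferase expression driven by the NPC1 promoter was measured in stably transfected Huh7 cells after a 24 h compound incubation, using a luciferase reagent and a luminescence read.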
FLuc counter: firefly luciferase modulation, counter-screen for miR-21 project; 360,000 compounds, 6.9% hits; P08659; Potency, µM (doses to about 57.5 µM), actives largely listed as inhibitors; purified FLuc, Km substrates, luminescence inhibition; note: nearly all actives have a fitted effect of over 55% in size
Target sequence (P08659 whole entry, looked up): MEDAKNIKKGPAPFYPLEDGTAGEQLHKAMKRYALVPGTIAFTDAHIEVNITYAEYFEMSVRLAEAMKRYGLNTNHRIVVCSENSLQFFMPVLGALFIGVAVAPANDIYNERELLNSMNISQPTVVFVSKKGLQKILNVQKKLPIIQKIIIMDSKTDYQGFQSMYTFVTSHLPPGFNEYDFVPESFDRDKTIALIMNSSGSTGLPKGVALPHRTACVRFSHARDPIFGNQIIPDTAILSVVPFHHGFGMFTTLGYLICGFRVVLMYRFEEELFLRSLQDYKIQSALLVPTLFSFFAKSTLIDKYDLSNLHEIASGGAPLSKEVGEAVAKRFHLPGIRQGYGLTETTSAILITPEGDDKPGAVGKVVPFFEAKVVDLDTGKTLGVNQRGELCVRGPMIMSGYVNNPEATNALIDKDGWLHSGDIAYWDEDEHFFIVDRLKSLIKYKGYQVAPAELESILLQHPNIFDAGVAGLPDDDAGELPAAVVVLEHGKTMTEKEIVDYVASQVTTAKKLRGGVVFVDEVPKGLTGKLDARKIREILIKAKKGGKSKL
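Purified P. pyralis luciferase (10nM final) with 10uM D-luciferin and 10uM ATP (Km levels) in 50mM Tris acetate pH 7.5, 10mM Mg acetate, 0.01% Tween-20, 0.05% BSA; qHTS 6-point titration, ~60 µM downward; luminescence read.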
SMN2 splice enh: increases expression of the SMN2 splice variant | 210,000 compounds, 2.8% hits | HEK293 SMN2-luciferase splicing reporter, luminescence, 30-36 h | Potency, µM (top dose mostly 46.1 µM), most hits filed as activators; note: nearly all actives have a fitted effect of over 55% in size
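HEK293 cells carry an SMN2 minigene-luciferase reporter in which exon 7 inclusion puts luciferase in frame. Cells were seeded at 2000 cells/well, attached for 10-12 hours, then exposed to compounds for 30-36 hours at 37C before ONE-Glo luminescence.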
ELG1 genotoxic: inducers of genotoxicity in HEK293T ELG1-luciferase cells; HEK293T ELG1-luciferase reporter, luminescence, 16 h; Potency, µM (highest dose often 46 µM), hits mostly activators; 330,000 compounds, 1.3% hits; note: nearly all actives have a fitted effect of over 60% in size
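16 hr compound incubation (37 °C, 5% CO2) of HEK293T cells carrying luciferase-tagged ELG1; luciferase then measured by ONE-Glo luminescence after 30 min at RT.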
Luc counter: Kinase-Glo luciferase inhibition (counter-screen); Q27757; Kinase-Glo luciferase, ATP luminescence, 8 min; Potency, µM (top dose mostly 38.3 µM), usual class: inhibitors; 200,000 compounds, 0.28% hits; note: nearly all actives have a fitted effect of over 60% in size
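Inhibition of Kinase-Glo luciferase light generation was assessed at 10 uM ATP in pH 7.2 imidazole buffer, with luminescence measured after eight minutes at ambient temperature.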
Rab9 promoter act: activates the Rab9 promoter. Huh7 Rab9 promoter-luciferase reporter, luminescence, 24 h. Potency, µM (doses to about 9.22 µM), actives largely listed as activators. 320,000 compounds, 2.8% hits. AID 485297; note: nearly all actives have a fitted effect of over 60% in size
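Cell-based reporter: Huh7 stable for Rab9 promoter-driven luciferase, plated in reduced-serum medium with 10% FBS at 1500 cells/well, compound-treated 24 h at 37 °C, luminescence read after 10 min reagent.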
Hits are given with their value; n = inactive; u = inconclusive; x = not tested or not shown; [ ] = dose if it differs, or a comment. Calls come from the whole dose curve; as a rule, active = well fitted curve in the direction sought with a large enough effect; inconclusive = small, poorly fitted or top-dose-only effect, or another doubt; inactive = no such curve, though single readings can be large; an effect the other way counts as inactive or inconclusive.

SMILES	NPC1 prom act	FLuc counter	SMN2 splice enh	ELG1 genotoxic	Luc counter	Rab9 promoter act
O=C(Nc1cnc2ccccc2c1)c1cccc(-n2cnnn2)c1	4µM	24µM	u	n	n	4.5µM
Cc1cc(C)cc(-c2cc3c(c(-c4c(O)c(-c5cc(C)cc(C)c5)cc5c4CCCC5)c2O)CCCC3)c1	x	x	n	x	n	x
CC(=O)c1cccc(NC(=O)c2ccc3c(c2)CCCC3)c1	2.51µM	1.35µM	x	n[9.26 µM]	x	3.98µM
Cc1ccc(N2CCN(C(=S)c3ccc(-c4cccc([N+](=O)[O-])c4)o3)CC2)cc1	n	n	n	n	n	n
Cn1c(N/N=C/c2cc3ccccc3nc2Cl)nc2ccccc21	1µM	0.027µM	2.2µM	u	6.3µM	0.45µM
COC(=O)C1=C(C(=O)OC)[C@@H]2N(C)c3ccc(OC)cc3[C@@]23C[C@@H](C(=O)OC)N(S(=O)(=O)c2ccc4c(c2)OCCN4C)C3=N1	x	x	u	x	n[7.66 µM]	x
O=C(c1cc(C(F)(F)F)cc(C(F)(F)F)c1)N1CCC2(CCCN(c3ccccc3)C2)CC1	x	x	n	x	n	x
COC(=O)c1ccc(/C=C(\C#N)c2nc3ccccc3s2)cc1	n	u	n	n	n	n
CCNC(=O)c1ccc(CSc2nc3cccnc3n2Cc2ccc(OC)cc2)cc1	x	21.3µM	x	x	x	x
CCOc1ccccc1NC(=O)Cn1c(=O)n(Cc2ccco2)c(=O)c2ccc(C(=O)NC3CCCC3)cc21	x	n	n	x	x	x
CCOC(=O)c1cc(-c2ccccc2)n(CC(=O)Nc2ccc(CC)cc2)c1C	x	n	x	x	x	x
Cc1ccc(NC(=O)c2cc(-c3ccco3)on2)cc1	n	2.1µM	n	u	n	n
O=C(Nc1ccccc1OC(F)F)c1cc2c(s1)CCC2	n	21µM	n	n	n	n
CCCCOc1ccc(CNC(=O)c2ccc(NC(=O)N3CCSc4ncccc43)cc2)cc1	x	n	x	x	x	x
Cc1nc2c(C(=O)N3CCCCC3)cnn2c(C)c1Cc1ccccc1F	1.58µM	u	u	u	n	1.58µM
O=C1NC(=Nc2ccccc2Cl)S/C1=C\c1ccc(C(=O)O)cc1	n	u	x	n	x	n
COc1ccc(-n2nc(C(=O)NCC(=O)N3CCN(c4cccc(Cl)c4)CC3)c3ccccc3c2=O)c(OC)c1	n	7.57µM	x	n	x	n
Cc1cccc(-n2cnc3sc(C)c(C)c3c2=O)c1	n	n	x	n	x	n
COc1cc(OC)c(NC(=O)n2ncc3cc(Cl)ccc32)cc1Cl	x	n	x	x	x	x
CCOc1cc(/C=N/NC(=O)c2ccc(NC(=O)C3CC3)cc2)ccc1O	n	u	x	n	x	n
N#CC(c1ccccc1O)N1N=C(c2ccccc2)CC1c1ccccc1 (stereo not given)	n	9.5µM	x	u	x	u
Cc1cccc(NCc2nc3ccccc3n2CCOc2ccccc2C)c1	x	n	n	x	x	x
COc1ccc(C(=O)Nn2cnc3ccccc3c2=O)c(OC)c1	2.2µM	u	14µM	u	n	2.5µM
COc1ccc(-c2csc(NC(=O)Cc3ccccc3)n2)cc1OC	n	u	x	n[9.26 µM]	x	n
COc1ccc(/C=C2\Oc3cc(OCC(=O)N4CCC[C@H]4C(=O)O)ccc3C2=O)c(OC)c1	n	12µM	x	n	x	n
SMILES	NPC1 prom act	FLuc counter	SMN2 splice enh	ELG1 genotoxic	Luc counter	Rab9 promoter act
Cc1nc2cc(NCc3nc4ccccc4n3Cc3ccccc3)ccc2n1C	1.12µM	0.601µM	n	u	10µM	0.708µM
COc1ccccc1NC(=O)Nc1ccc(-n2ccc(C(F)(F)F)n2)cc1	u	11µM	x	n	x	2.8µM
O=C(COc1ccc(Br)cc1)N1CCc2ccccc2C1	n	u	n	n	n	n
COc1ccc(C2Nc3ccccc3C(=O)N2c2ccc(C)cc2)cc1Cn1nc(C)c([N+](=O)[O-])c1C (stereo not given)	u	n	x	u	x	u
C/C=C\C=C/C(=O)Nc1cccc(C2=NOC3(C2)C[C@H](C(N)=O)N(C(=O)c2ccc(OC)cc2)C3)c1 (stereo not given in full)	n	15.1µM	x	n	x	n
CCCc1[nH]n(-c2nc3ccccc3s2)c(=O)c1C=NCCN1CCOCC1	n	16.9µM	n	u	n	n
O=c1[nH]cnc2nn(-c3ccccc3)nc12	u	21µM	u	u	n	u
Cc1ccc(NC(=O)Cn2c(=O)nc(-c3ccccc3F)c3cc(Cl)ccc32)c(Br)c1	x	n	n	x	x	x
COCCCN=C1NN=C(c2cc(C)n(-c3ccccc3)c2C)CS1	u	4.3µM	n	u	n	1.3µM
CCCOc1ccc2[nH]c(C(=O)N/N=C/c3cc(OC)c(OC)c(OC)c3)cc2c1	n	13µM	x	n	x	n
O=C(Nc1ccc2oc(=O)ccc2c1)c1ccc(-c2cccc([N+](=O)[O-])c2)o1	n	n	x	n	x	n
Cc1ccc(/C=C2\SC(=S)N(C3CCS(=O)(=O)C3)C2=O)o1 (stereo not given)	n	n	n	n	n	n
CCc1ccc2c(CN(C)Cc3ccccc3OC)cc(=O)oc2c1	n	16.9µM	x	n	x	n
COc1cc(SC)ccc1C(=O)NCC1CCCCC1	n	15µM	x	u	x	n
COC(=O)C1CCN(S(=O)(=O)c2cc3c4c(c2)CC(=O)N4CCC3)CC1	x	n	x	x	x	x
Cc1cccc(N2C(=O)N(CC(=O)C(C)(C)C)c3ccccc3S2(=O)=O)c1C	x	n	x	x	x	x
Cc1ccc2nc(-c3ccccc3)oc(=O)c2c1	n	3.8µM	x	n	x	n
COC(=O)c1ccc(CSc2ncnc3c2nnn3-c2ccc(OC)cc2)o1	n	21.3µM	n	n	n	n
Cc1cccnc1Nc1nc(-c2ccc(O)c(O)c2)cs1	n	17µM	n	5.2µM	n	u
Cc1cc(F)ccc1NC(=O)CCc1c(C)nn(-c2ccc(N3CCCCC3)nn2)c1C	n	u	x	n	x	n
COc1ccc(N2CCN(Cc3nc4ccsc4c(=O)[nH]3)CC2)cc1	n	n	n	n	n	n
CCOC(=O)c1ccc(NC(=O)Cn2nc(SC)c(S(=O)(=O)c3ccc(Cl)cc3)c2N)cc1	x	n	n	x	x	x
CSc1ncccc1C(=O)OCC(=O)c1ccc(C)s1	x	x	x	n	x	x
CC(C)(C)n1ncc2c(=O)n(Cc3ccc([S+](=O)([O-])N4CCOCC4)cc3)cnc21	x	n	x	x	x	x
CC1CCN(c2nn3c(=O)c(C(=O)NCCc4ccccc4)cnc3s2)CC1	x	n	x	x	x	x
SMILES	NPC1 prom act	FLuc counter	SMN2 splice enh	ELG1 genotoxic	Luc counter	Rab9 promoter act
O=C(CC1S/C(=N/N=C/c2ccco2)NC1=O)Nc1ccccc1 (stereo not given)	n	n	n	n	n	n
O=C(CSc1oc(-c2ccco2)nc1S(=O)(=O)c1ccc(Br)cc1)c1ccc(Cl)cc1	x	n	n	x	x	x
O=C(CSc1nnc(NC(=O)c2cccc(Br)c2)s1)NCC1CCCO1 (stereo not given)	u	8.5µM	x	u	x	x
C#CCSc1nnc(-c2ccc(OC)cc2)o1	2.8µM	7.6µM	u	10µM	n	2.8µM
CCC(CC)c1nnc(NC(=O)C2COc3ccccc3O2)s1 (stereo not given)	1.6µM	7.6µM	u	u	n	1.3µM
COc1cccc2c1cc1c(=O)n(CC(=O)O)nc(C)n12	x	n	n	x	x	x
Cc1ccc(Cl)cc1NC(=O)Nc1nnc(N(C)Cc2ccccc2)s1	x	n	x	x	x	x
c1c2c(cc3sc(N4CCOCC4)nc13)OCCO2	0.398µM	0.953µM	1.12µM	0.326µM	u	0.501µM
Cc1ccc(CN2C(=O)c3ccccc3CC2(C)C(=O)NC2CCCCC2)cc1 (stereo not given)	x	n	n	x	x	x
CCOc1ccc(/C=C2\SC(=S)N(CCC(=O)Nc3cccc(C(=O)O)c3)C2=O)cc1	n	2.1µM	x	u	x	u
